According to the supplement of paper PMC13380429:

Experiments:
[1] = tested on: Vero E6 infected with SARS-CoV-2; test: morphology score (similarity to uninfected cells); higher = more like uninfected cells; settings: 24 h
[2] = tested on: Vero E6 infected with SARS-CoV-2; test: SARS-CoV-2 infection rate relative to infected DMSO; higher = more infection, active = 60 or less; settings: 24 h

Row | SMILES | morphology score [1] | SARS-CoV-2 infection rate [2]
1 | C/C=C1\[C@H]2C=C(C)C[C@]1(N)c1ccc(=O)[nH]c1C2 [(-)-Huperzine A] (10 µM) | -0.118 | 108% (inactive)
2 | CCC1(c2ccc(N)cc2)CCC(=O)NC1=O (stereo not given) [aminoglutethimide] (10 µM) | -0.0825 | 110% (inactive)
3 | CCN(Cc1ccc(Cl)nc1)/C(=C/[N+](=O)[O-])NC [nitenpyram] (10 µM) | 0.0591 | 101% (inactive)
4 | COC(=O)C(c1ccccc1)C1CCCCN1 (stereo not given) (10 µM) | 0.0486 | 114% (inactive)
5 | Nc1c(S(=O)(=O)O)cc(Nc2cccc3ccccc23)c2c1C(=O)c1ccccc1C2=O (10 µM) | 0.145 | 112% (inactive)
6 | COc1c(N2C[C@@H]3CCCN[C@@H]3C2)c(F)cc2c(=O)c(C(=O)O)cn(C3CC3)c12 [moxifloxacin] (10 µM) | 0.0295 | 106% (inactive)
7 | C[C@@H]1C[C@H]2[C@@H]3C[C@H](F)C4=CC(=O)C=C[C@]4(C)[C@@]3(Cl)[C@@H](O)C[C@]2(C)[C@H]1C(=O)COC(=O)C(C)(C)C [clocortolone-pivalate] (10 µM) | 0.067 | 98% (inactive)
8 | CCN(Cc1ccncc1)C(=O)C(CO)c1ccccc1 (stereo not given) [tropicamide] (10 µM) | -0.0682 | 104% (inactive)
9 | C#C[C@]1(O)C=C[C@H]2[C@@H]3CCC4=CC(=O)CC[C@@H]4[C@H]3CC[C@@]21CC [gestodene] (10 µM) | 0.149 | 107% (inactive)
10 | CC(=O)Nc1ccccc1 [acetanilide] (10 µM) | 0.174 | 102% (inactive)
11 | CC(=O)Nc1ccc(C(=O)O)cc1 [acedoben] (10 µM) | 0.0304 | 102% (inactive)
12 | CC[C@@H]1C(=O)N(C)c2cnc(Nc3ccc(C(=O)N[C@H]4CC[C@H](N5CCN(CC6CC6)CC5)CC4)cc3OC)nc2N1C(C)C [volasertib] (10 µM) | -0.314 | 104% (inactive)
13 | Cc1cc(N)c2ccccc2[n+]1CCCCCCCCCC[n+]1c(C)cc(N)c2ccccc21 [dequalinium] (10 µM) | 0.175 | 94% (inactive)
14 | CC(C)CCC[C@@H](C)[C@H]1CC[C@H]2[C@@H]3CCC4=CC(=NO)CC[C@]4(C)[C@H]3CC[C@]12C [olesoxime] (10 µM) | -0.0917 | 106% (inactive)
15 | CC1=NN(c2ccccc2)C(=O)C1 [edaravone] (10 µM) | 0.127 | 101% (inactive)
16 | Fc1ccccc1-c1nc2ccn(Cc3ccc(-c4ccc(C(F)(F)F)cc4C(F)(F)F)nn3)cc-2n1 [tegobuvir] (10 µM) | 0.081 | 102% (inactive)
17 | CCOCc1cc(OC)c(-c2ccc(C[C@H](NC(=O)c3c(F)cccc3F)C(=O)O)cc2)c(OC)c1 [firategrast] (10 µM) | -0.05 | 105% (inactive)
18 | CN1C2CCCC1CC(NC(=O)c1nn(C)c3ccccc13)C2 (stereo not given) [granisetron] (10 µM) | -0.16 | 98.5% (inactive)
19 | CCN1CCN(C(=O)N[C@@H](C(=O)N[C@@H]2C(=O)N3[C@@H]2SC(C)(C)[C@@H]3C(=O)O)c2ccccc2)C(=O)C1=O [piperacillin] (10 µM) | 0.11 | 96% (inactive)
20 | CCc1cc(/C(C)=N/OCc2ccc(C3CCCCC3)c(C(F)(F)F)c2)ccc1CN1CC(C(=O)O)C1 [siponimod] (10 µM) | 0.0973 | 100% (inactive)
21 | N#CC(=C(/N)Sc1ccccc1N)/C(C#N)=C(/N)Sc1ccccc1N (10 µM) | -0.197 | 113% (inactive)
22 | S=C(NC1CCCCC1)N1CCC(c2cnc[nH]2)CC1 [thioperamide] (10 µM) | 0.083 | 96.5% (inactive)
23 | CN(C)CCCN1c2ccccc2Sc2ccc(Cl)cc21 [chlorpromazine] (0.833333 µM) | 0.071 | 98.5% (inactive)
24 | C[N+](C)(C)[C@@H](Cc1c[nH]c(=S)[nH]1)C(=O)O [L-ergothioneine] (10 µM) | 0.0598 | 99% (inactive)
25 | COc1ccc(C(=O)NCc2cccnc2)cc1C(=O)NCc1cccnc1 [picotamide] (10 µM) | -0.08 | 115% (inactive)
26 | O=C(O)CNC(=O)c1ccccc1 [hippuric-acid] (10 µM) | -0.0766 | 109% (inactive)
27 | NC(=O)c1noc([C@H](CCCC2CCCCC2)CC(=O)NO)n1 (10 µM) | 0.51 | 85% (inactive)
28 | c1coc(CNc2ncnc3[nH]cnc23)c1 [kinetin] (10 µM) | 0.0735 | 104% (inactive)
29 | c1cnc2c([O][Ga]([O]c3cccc4cccnc34)[O]c3cccc4cccnc34)cccc2c1 [gallium-triquinolin-8-olate] (10 µM) | 0.775 | 16.5% (active)
30 | COc1cc2c(NC3CCN(C(C)C)CC3)nc(N3CCC(F)(F)CC3)nc2cc1OCCCN1CCCC1 (10 µM) | 0.243 | 25.5% (active)
